Records with an inconclusive call do not appear. Active and inactive are the calls of the source. Rule for the calls: active = hit-call score of the fitted dose curve at least 0.9, where 1 is the maximum; inconclusive = response in the unintended direction; inactive = score below 0.9.
biological target: Bile acid receptor (Homo sapiens) (UniProt Q96RI1); experiment: ATG_FXR_TRANS: Attagene TRANS-FACTORIAL HepG2 Assay for Farnesoid X Receptor (FXR) (AID 2282979); conditions: HepG2 Attagene TRANS FXR-GAL4 reporter transcription;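 note: hits raise reporter mRNA above DMSO so AC50 marks FXR activation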
Description: ATG_TRANS is a cell-based, multiplexed-readout assay that uses HepG2, a human liver cell line, with measurements taken at 24 hours after chemical dosing in a 24-well plate.ATG_FXR_TRANS is one of 30 assay component(s) measured or calculated from the ATG_TRANS assay. It is designed to make measurements of mRNA induction, a form of inducible reporter, as detected with fluorescence intensity signals by Reverse transcription polymerase chain reaction (RT-PCR) and Capillary electrophoresis technology.Data from the assay component ATG_FXR_TRANS was analyzed into 1 assay endpoint. This assay endpoint, ATG_FXR_TRANS, was analyzed in the positive analysis fitting direction relative to DMSO as the negative control and baseline of activity. Using a type of inducible reporter, measures of mRNA for gain-of-signal activity can be used to understand the reporter gene at the transcription factor-level as they relate to the gene NR1H4. Furthermore, this assay endpoint can be referred to as a primary readout, because this assay has produced multiple assay endpoints where this one serves a reporter gene function. To generalize the intended target to other relatable targets, this assay endpoint is annotated to the nuclear receptor intended target family, where the subfamily is non-steroidal.
Human liver HepG2 cells are transiently transfected with multiple reporter transcription units (MRTUs) in 6-well plates using FuGene 6 reagent (Roche; 3 ml FuGene/1 mg DNA). The MRTU constructs are regulated by a cis-regulating element (promoter). […] A major difference between the CIS and TRANS system is that in CIS activities of endogenous TFs are measured, whereas the TRANS assay evaluates changes in activities of exogenous, chimeric NR-Gal4 proteins. […] At the end of 24 hour incubation, total RNA was isolated using TriZol reagent (Invitrogen). The isolated RNA is then reverse-transcribed using oligo(dT) primer and Mo-MLV reverse transcriptase (Invitrogen) with DNAse I (Ambion) treatment for 30 min. The one-tenth of the produced cDNA was amplified by PCR using Taq DNA polymerase (Invitrogen) and two reporter sequence-specific primers. The PCR products were fluorescently labeled by primer extension with 6-arboxyfluorescein (6-FAM) 5'-labeled reporter sequence-specific primer (2 min at 95 C, 20 s at 68 C and 10 min at 72 C) and these products were digested with 5U of HpaI (New England Biolabs) for 2h at 37 C. The fragments were purified using Qiaquick PCR columns (Qiagen), analyzed on an ABI 3130xL genetic analyzer (Applied Biosystems) with peak positions identified by using a set of X-rhodamine (ROX)-labeled MapMarker1000 molecular weight standards (BioVentures). The raw capillary electrophoresis data was processed using Attagraph software (Attagene).

Sequence of Bile acid receptor (Homo sapiens) (Q96RI1 whole entry, looked up, the tested form may be a part): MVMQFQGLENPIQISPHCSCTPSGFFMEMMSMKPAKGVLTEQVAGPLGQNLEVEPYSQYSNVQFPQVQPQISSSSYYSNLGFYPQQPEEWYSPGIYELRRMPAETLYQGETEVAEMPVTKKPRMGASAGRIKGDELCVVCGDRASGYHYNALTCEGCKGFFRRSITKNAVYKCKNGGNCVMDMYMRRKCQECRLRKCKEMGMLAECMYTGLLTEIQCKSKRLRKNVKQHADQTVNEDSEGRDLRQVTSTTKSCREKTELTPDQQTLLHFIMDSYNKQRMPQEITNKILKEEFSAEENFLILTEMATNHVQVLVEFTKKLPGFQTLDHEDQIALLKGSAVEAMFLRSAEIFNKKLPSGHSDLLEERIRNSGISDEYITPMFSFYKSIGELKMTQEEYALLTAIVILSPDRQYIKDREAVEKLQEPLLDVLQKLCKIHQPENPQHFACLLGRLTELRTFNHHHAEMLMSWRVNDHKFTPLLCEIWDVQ

SMILES | AC50 | outcome
CC(C)c1cccc(C(C)C)c1N1C(=O)c2ccc(O)cc2C1=O | 19.8 µM (active) | 
Cn1c(=O)cc(Oc2ccc(F)cc2F)c2cnc(NCC(C)(C)O)nc21 |  | inactive
CCCCCCCCCCCCCCCO |  | inactive
CC[C@H](C)C(=O)O[C@H]1C[C@@H](C)C=C2C=C[C@H](C)[C@H](CC[C@@H]3C[C@@H](O)CC(=O)O3)[C@H]21 |  | inactive
CC(C)=CCC/C(C)=C\CO |  | inactive
Cc1c(-c2cccnc2)c2ccccc2n1CCCCC(=O)O |  | inactive
COC(=O)c1c(Cl)c(Cl)c(C(=O)OC)c(Cl)c1Cl |  | inactive
O=C1CCCCCN1 |  | inactive
C1=CCCC=CCCC=CCC1 |  | inactive
CC1(C)C(=O)N(Br)C(=O)N1Br |  | inactive
Nc1cccc(N)c1 |  | inactive
Cc1[nH]cnc1C[C@H]1CCc2c(C)c3ccccc3n2C1=O |  | inactive
CCCCC(CC)COC(=O)c1ccc(C(=O)OCC(CC)CCCC)cc1 (configuration not stated) |  | inactive
Oc1ccc2c(c1)-c1ccccc1C2 |  | inactive
COc1cccc(-c2ccc(/C=C\CN3CCCCCC3)cc2Cl)c1 |  | inactive
CCc1cc(SCc2sc(-c3ccc(C(F)(F)F)cc3)nc2CN2CCN(c3ccc(OC)cc3)CC2)ccc1OCC(=O)O |  | inactive
CN(C)c1ccc(Cc2ccc(N(C)C)cc2)cc1 |  | inactive
COc1ccc2sc(C(=O)Nc3nnn[nH]3)c(OC(C)C)c2c1 |  | inactive
COCCOc1cc2cc(C(=O)NC3CCN(C(C)C)CC3)n(CC(=O)Nc3ccc(Cl)cn3)c2cn1 |  | inactive
CCOc1cccc(-n2cc(C(=O)N3CCN(c4cc(C(=O)O)c5ccccc5c4)CC3)nc2-c2ccc(C)cc2)c1 |  | inactive
Fc1ccccc1[C@@H](F)COC1CCC(Nc2ncnc3[nH]ncc23)CC1 (some centres not stated) | 25.6 µM (active) | 
CCOC(=O)c1ccc(C2CCC(NC[C@H](O)COc3ccc(O)c(NS(C)(=O)=O)c3)CC2)cc1 (some centres not stated) | 33 µM (active) | 

From PubChem BioAssay (EPA / NIEHS)
